Sampled rows, rich in hits. Any-hit rate of the full collection: about 2.4%.
Cruzain inh noDet: cruzain (T. cruzi) inhibition without detergent. P25779. purified cruzain, Z-FR-AMC fluorescence, no detergent. Potency, µM, hits mostly inhibitors. 2.3% of 200,000 active. AID 1476; also: nearly all actives have a fitted effect of over 40% in size
Target sequence (P25779 123-467 limits assumed): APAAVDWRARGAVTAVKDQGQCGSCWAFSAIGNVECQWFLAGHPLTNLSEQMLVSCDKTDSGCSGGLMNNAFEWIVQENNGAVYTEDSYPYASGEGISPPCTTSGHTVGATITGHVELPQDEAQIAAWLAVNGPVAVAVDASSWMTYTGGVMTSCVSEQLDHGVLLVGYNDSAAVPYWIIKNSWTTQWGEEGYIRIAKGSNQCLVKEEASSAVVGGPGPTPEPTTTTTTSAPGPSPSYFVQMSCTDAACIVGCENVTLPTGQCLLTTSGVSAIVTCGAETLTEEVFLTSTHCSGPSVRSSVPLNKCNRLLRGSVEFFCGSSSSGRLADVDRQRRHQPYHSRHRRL
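Detergent-free condition (0.00005% Triton X-100) in acetate buffer pH 5.5 with DTT. 1.5 nM enzyme and compound were pre-mixed 15 min, then 2 uM Z-FR-AMC substrate added; reaction progress from fluorescence change between first and third reads (60 s).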
Cruzain Triton: inhibitors of Trypanosoma cruzi cruzain with detergent; purified cruzain, Z-FR-AMC fluorescence, 0.01% Triton; Potency, µM, hits mostly inhibitors; 0.43% of 200,000 active; also: nearly all actives have a fitted effect of over 40% in size
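Z-FR-AMC hydrolysis (2 uM substrate) by cruzain (1.5 nM) monitored kinetically at ex 360/em 450 nm after 15 min room-temperature compound exposure; 0.01% Triton X-100, pH 5.5, 5 mM DTT.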
Papain counter: papain (Carica papaya) inhibition counter-screen. shares compounds with Cruzain Triton. 41% of 410 active. Potency, µM, hits mostly inhibitors. purified papain, Z-FR-AMC fluorescence cleavage; also: nearly all actives have a fitted effect of over 35% in size
Target sequence (P00784 whole entry, looked up): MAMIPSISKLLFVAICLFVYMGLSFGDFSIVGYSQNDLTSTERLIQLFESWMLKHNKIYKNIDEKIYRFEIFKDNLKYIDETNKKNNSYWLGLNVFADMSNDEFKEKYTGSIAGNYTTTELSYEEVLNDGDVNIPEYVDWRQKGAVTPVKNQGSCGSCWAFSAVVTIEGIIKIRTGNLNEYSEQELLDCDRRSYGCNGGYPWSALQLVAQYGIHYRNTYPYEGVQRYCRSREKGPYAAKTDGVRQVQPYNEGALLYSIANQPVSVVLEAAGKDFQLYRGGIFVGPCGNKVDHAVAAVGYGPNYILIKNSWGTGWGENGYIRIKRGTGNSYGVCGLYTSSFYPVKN
Large screens that a line does not name were inactive (follow-up assays come after a bar, where shown). Calls follow the shape of the dose curve; as a rule, active = well fitted curve in the direction sought with a large enough effect; inconclusive = small, poorly fitted or top-dose-only effect, or another doubt; inactive = no such curve, though single readings can be large; an effect the other way counts as inactive or inconclusive.

O=C1N/C(=C/c2ccc(N3CCCC3)cc2)C(=O)N1c1ccccc1	Cruzain inh noDet 3.2µM
Cc1ccc(CNC(=O)C(=O)Nc2c3c(nn2-c2ccccc2)CSC3)cc1	Cruzain inh noDet inconclusive
Cc1cc(Br)cc(C)c1OCC(=O)Nc1ccc(S(=O)(=O)Nc2ncccn2)cc1	none
Cc1ccc(NC(=O)c2ccc(F)c(S(=O)(=O)N3CCc4ccccc4C3)c2)cc1F	Cruzain inh noDet inconclusive
COc1ccc(NC(=O)CSc2ncc(-c3ccc(Cl)cc3)[nH]2)cc1OC	none
COc1ccc(NC(=O)CCNS(=O)(=O)c2ccc3c(c2)CCCC(=O)N3)cc1	none
O=c1[nH]c(SCc2nc3c(cnn3-c3ccccc3)c(=O)[nH]2)nc2ccccc12	none
COc1ncnc2sc(-c3ccccc3)cc12	none
CCCn1c(=N)c(C(=O)NCc2cccnc2)cc2c(=O)n3cc(C)ccc3nc21	none
N#Cc1nc(N2CCCC2)nc(N2CCCC2)n1	Cruzain inh noDet 5µM, Cruzain Triton 7.9µM | Papain counter 5.6µM
COc1ccc(CCNC(=O)Cn2ncc3c(=O)oc4ccccc4c32)c(OC)c1	none
Cc1cccc(CNc2ncncc2-c2ccccc2C(F)(F)F)c1	none
COCC(C)NC(=O)Cn1c(SCc2ccccc2)nc2ccccc21 (stereo not given)	none (no result: Cruzain inh noDet, Cruzain Triton) | Papain counter inactive
CC1CCCN(c2ncnc3c2cnn3-c2ccc(F)cc2)C1 (stereo not given)	none
COC(=O)c1ccc(CSc2nc3c([nH]c4ccccc43)c(=O)n2-c2cccc(Cl)c2)o1	none
CC(=O)NC(NC(=S)Nc1ccc(N=Nc2ccccc2C)cc1C)C(Cl)(Cl)Cl (stereo not given)	Cruzain inh noDet 7.94µM
COc1ccc(OCCn2c(CCNC(=O)C3CCCCC3)nc3ccccc32)cc1	none (no result: Cruzain inh noDet, Cruzain Triton) | Papain counter inactive
CN(C)Cc1ccccc1-c1nc(NCc2cccs2)c2ccccc2n1	none
Cn1c(-c2ccc(-c3ccccc3)cc2)c[nH]c1=S	Cruzain inh noDet 10µM
N=c1c(S(=O)(=O)c2ccccc2)cc2c(=O)n3ccccc3nc2n1CC1CCCO1 (stereo not given)	Cruzain inh noDet inconclusive, Cruzain Triton 31.6µM
Cc1cccc(-c2nnn3c2nc(NCCc2ccc(S(N)(=O)=O)cc2)c2ccccc23)c1	Cruzain inh noDet inconclusive
COc1ccc(NC(=O)Cn2nc3c(cc2=O)CCCC3)cc1Cl	none
O=C(CNc1ccc2c(c1)OCO2)N/N=C\c1cn(Cc2ccc(F)cc2)c2ccccc12	Cruzain inh noDet inconclusive
Oc1c(C(Nc2nc3ccccc3s2)c2ccco2)ccc2cccnc12 (stereo not given)	Cruzain inh noDet 7.94µM
O=c1cnc2cnc(Nc3ccccc3)nc2n1Cc1cccs1	none
CNc1ncnc2c1ncn2[C@@H]1O[C@H](CO)[C@H](O)[C@H]1O	none
CN1/C(=C\C(=S)NC(=O)c2cccc(Br)c2)C(C)(C)c2ccccc21	Cruzain inh noDet inconclusive, Cruzain Triton 3.5µM
O=c1[nH]c2ccc(Cl)cc2c(O)c1-c1ccccc1	none
Cc1cc2ccccc2n1CCNC(=O)C1CCCC1	none
CCCCN(CCCC)CC(O)Cn1cc(/C=C/C(=O)c2ccccc2)c2ccccc21 (stereo not given)	none
Cc1cccc(CNC(=O)Cc2csc3ccccc23)c1	none
OC[C@H](S)CS	none
O=C(Nc1cccc(F)c1)[C@@H](c1ccccc1)N1Cc2ccccc2C1=O	none
O=C(NCCc1ccccc1)c1ccc2c(c1)N(Cc1ccc(F)cc1)C(=O)CS2	none
Cc1nc(SCC(=O)Nc2ccccc2C(F)(F)F)c(C#N)c(C)c1CC(=O)c1ccc(Br)cc1	none
COc1ccc(C(=O)Nc2ccc(OCc3cc(=O)n4ccccc4n3)cc2)cc1	none
O=C(Nc1ccc(Cl)c(Cl)c1)N(Cc1c[nH]c2ccccc12)C1CCCCC1	none
Cc1ccc(O)c(/C=N/NC(=O)C2=NNC(c3ccccc3)(c3ccccc3)C2)c1	Cruzain inh noDet 13µM
CC(C)c1ccc(C(=O)CC2(O)C(=O)N(CCc3ccccc3)c3ccc(Cl)cc32)cc1 (stereo not given)	none
O=C(NCc1cn2ccsc2n1)c1cccc(C(F)(F)F)c1	none
OCCN(CCO)c1ncnc2c1sc1nc(N3CCOCC3)c3c(c12)CCCC3	Cruzain inh noDet inconclusive
CCOC(=O)c1c(S(=O)(=O)N2CCC(C(=O)Nc3ccc(C)c(Cl)c3)CC2)c(C)n(C)c1C	none
CCNC(=O)CSc1ncnc2sccc12	none
COC(=O)c1ccccc1NC(=O)c1nc(SCc2ccccc2C)ncc1Cl	none
Cc1ccc(N(CC(=O)Nc2ccc(C)c(F)c2)S(=O)(=O)c2c(C)n[nH]c2C)cc1	Cruzain inh noDet inconclusive
COc1ccc(CNC(=O)Cn2c(=O)n3nc(-c4cccc(F)c4)nc3c3ccccc32)cc1OC	none
N#Cc1nc(N)nc(N2CCCCC2)n1	none (no result: Cruzain inh noDet, Cruzain Triton) | Papain counter 5µM
Cc1oc(C)c2c(=O)cc(-c3ccc4c(c3)OCO4)cc(OC(=O)c3cccc(Br)c3)c12	Cruzain inh noDet 25.1µM
CCOC(=O)c1ccc(N2CSC3=C(C#N)C(c4cccs4)CC(=O)N3C2)cc1 (stereo not given)	none | Papain counter inactive
COC(=O)C(=Cc1cc(Br)c(OC)c(Br)c1)C(=O)OC	none
COc1ccc(NC(=O)CSc2ncc(-c3ccc(F)cc3)n2Cc2ccco2)cc1	none
CC(C)C[C@H](NC(=O)OC(C)(C)C)c1nnc(SCc2ccccc2)o1	none
Cc1ccc(Cn2ccc(NC(=O)c3cc(-c4ccc(Br)cc4)on3)n2)cc1	Cruzain inh noDet 3.98µM
O=C(NC1CC1)c1ccc2nc(-c3ccco3)c(-c3ccco3)nc2c1	none (no result: Cruzain inh noDet, Cruzain Triton) | Papain counter 32µM
CCc1ccc(N2CSC3=C(C#N)C(c4cccs4)CC(=O)N3C2)cc1 (stereo not given)	Cruzain inh noDet inconclusive
N#Cc1nc(N(c2ccccc2)c2ccccc2)nc(-n2cccc2)n1	none (no result: Cruzain inh noDet, Cruzain Triton) | Papain counter 10µM
CN1C(=O)C(C)(C)c2cc(S(=O)(=O)NCc3ccc(C(=O)Nc4ccc(Cl)cc4)cc3)ccc21	none
Cc1nc2cc(-c3ccccc3)nn2c(C)c1CCC(=O)N1CCN(c2ccccc2)CC1	Cruzain inh noDet inconclusive | Papain counter inactive
COc1ccc(-c2cc(=O)oc3cc4occ(C)c4cc23)cc1	none
C/C(=N\NC(=O)c1ccc(Cl)cc1)c1ccc(Br)s1	Cruzain inh noDet inconclusive
O=C(CSc1oc(-c2ccco2)nc1S(=O)(=O)c1ccc(Cl)cc1)c1ccc(Cl)cc1	Cruzain inh noDet 25µM
COc1ccc(C(=O)Nc2nc(-c3nnn(-c4ccc(C(C)C)cc4)c3C)ns2)cc1	Cruzain inh noDet inconclusive
Cc1ccc2[nH]c(=O)c(CN(CCO)Cc3nnnn3Cc3ccccc3)cc2c1	none (no result: Cruzain inh noDet, Cruzain Triton) | Papain counter inactive
O=C(COC(=O)/C=C/c1cccs1)Nc1nc(-c2ccccc2)cs1	Cruzain inh noDet inconclusive
Cc1noc(Cn2c(=O)c3ccccc3n(CC(=O)Nc3ccc(Cl)cc3)c2=O)n1	none
CC(=O)N1CCN(C(=S)c2ccc(-c3ccc(Cl)cc3)o2)CC1	Cruzain inh noDet inconclusive, Cruzain Triton 8.9µM | Papain counter 16µM
N#Cc1nc(N2CCOCC2)nc(N2CCOCC2)n1	Cruzain inh noDet 1.3µM, Cruzain Triton 1.1µM | Papain counter 1.3µM
CC(=O)c1ccc(OCC(=O)c2cc(C)n(-c3ccc4c(c3)OCO4)c2C)cc1	none
CCOC(=O)c1ccccc1NC(=O)c1cc2c(s1)-c1c(C)cccc1OC2	none
Cc1ccc(CN2CCC(CNC(=O)Nc3cccc(C)c3C)C2)cc1 (stereo not given)	none
Cc1cc(C)cc(NC2=CC(c3cccc(F)c3)N(c3cc(C)cc(C)c3)C2=O)c1 (stereo not given)	none
O=C(NCc1ccc2c(c1)OCO2)c1ccc2c(c1)N(Cc1cccc(Cl)c1)C(=O)c1ccccc1S2	Cruzain inh noDet 13µM | Papain counter inactive
O=C(Nc1nnc(CCS(=O)(=O)c2ccc3ccccc3c2)s1)c1cccs1	Cruzain inh noDet inconclusive
